Experimental data published in PubChem BioAssay (NCI).
About 83,000 compounds went through this panel and 20% of them were active in at least one assay; those are over-represented in the sample as a whole.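 Assay: single dose, 48 h. Readout: percent growth (0 = no net growth; negative = cell death). Active: <10.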 Unmarked numbers belong to inactive results. Active and inactive are the calls of the source.

Key:
Experiment in all cases: NCI-60 one-dose screen, 48 h (100 = growth as untreated, 0 = no growth, -100 = all killed)
Details in all cases: 10 µM unless noted
EKVX NSCLC = tested on: EKVX NSCLC
SN12C renal = tested on: SN12C renal
UO-31 renal = tested on: UO-31 renal
TK-10 renal = tested on: TK-10 renal
ACHN renal = tested on: ACHN renal
CAKI-1 renal = tested on: CAKI-1 renal
A498 renal = tested on: A498 renal
CCRF-CEM leukemia = tested on: CCRF-CEM leukemia
MOLT-4 leukemia = tested on: MOLT-4 leukemia

SMILES	growth (EKVX NSCLC)	growth (SN12C renal)	growth (UO-31 renal)	growth (TK-10 renal)	growth (ACHN renal)	growth (CAKI-1 renal)	growth (A498 renal)	growth (CCRF-CEM leukemia)	growth (MOLT-4 leukemia)
Cc1cc(O)cc(-c2c(-c3ccnc(-c4cccnc4)c3)cnn2C)c1	89.5%	58.9%	36.1%	51%	39.5%	42.3%	5.82% (active)	61.7%	54.8%
CS(=O)(=O)CCNCc1ccc(-c2ccc3ncnc(Nc4ccc(OCc5cccc(F)c5)c(Cl)c4)c3c2)o1	29.9%	-17.9% (active)	19.6%	7.31% (active)	30.2%	40.1%	7.48% (active)	5.76% (active)	4.21% (active)
CC(=O)c1c(C)c2cnc(Nc3ccc(N4CCNCC4)cn3)nc2n(C2CCCC2)c1=O	58.8%	37.1%	20.2%	32.4%	17.1%	26.3%	31.7%	12.2%	11%
COCCN1CCN(Cc2ccc(-c3n[nH]c4c3C(=O)c3c(NC(=O)NN5CCOCC5)cccc3-4)cc2)CC1	-3.26% (active)	7.64% (active)	-14.2% (active)	-30.9% (active)	3.84% (active)	-18.3% (active)	-22% (active)	-15.3% (active)	-15% (active)
Brc1ccc([I+]c2ccc(Br)cc2)cc1	19.3%	-26.9% (active)	51.2%	-18% (active)	39%	51.2%	71.6%	20.3%	19.9%
CCCCOc1nc2cc(Cl)ccc2cc1/C=C/c1cc(/C=C/c2cc3ccc(Cl)cc3nc2OCCCC)n(-c2ccccc2)n1	113%	94%	89.9%	91.4%	75.6%	78.5%	97.9%	98.9%	84.8%
O=C(Cc1ccc(-c2ccc(OCCN3CCOCC3)cc2)cn1)NCc1ccccc1	26.1%	20.3%	35.8%	40.3%	22.1%	19%	1.26% (active)	9.96% (active)	18.1%
N[C@@H]1CCCN(c2c(/C=C3\SC(=O)NC3=O)cccc2-c2ccccc2)C1	62.6%	65%	31.9%	78.6%	73.2%	73.6%	75%	55.3%	31.1%
Cc1oc2c(C(=O)N/N=C\c3ccc(O)cc3O)c[nH]c2c1C	26.6%	44.5%	-0.347% (active)	6.21% (active)	-7.76% (active)	1.53% (active)	44.6%	23.9%	8.56% (active)
CC(=O)C1=C(C)NC(SCc2nnc(-c3ccc(C)cc3)o2)=NC1c1ccc(F)cc1 (configuration not stated)	107%	93.1%	83.6%	85.6%	92%	88%	109%	88.1%	94.1%
CCCCn1c(C)nc2ccc(Nc3nc(N4CCN(C)CC4)nc4nc[nH]c34)cc21	96.9%	87.3%	83.7%	104%	106%	99.8%	71.7%	90.5%	87.1%
CN(C)C1CCN(C(=O)c2ccc(NC(=O)Nc3ccc(-c4nc(N5CCOCC5)nc(N5CCOCC5)n4)cc3)cc2)CC1	40.3% [2.5 µM]	3.23% [2.5 µM] (active)	32.2% [2.5 µM]	-9.03% [2.5 µM] (active)	55.6% [2.5 µM]	10.2% [2.5 µM]	-54.1% [2.5 µM] (active)	9.68% [2.5 µM] (active)	-7.96% [2.5 µM] (active)
Cc1cc2c(F)c(Oc3ncnn4cc(OC[C@@H](C)OC(=O)[C@H](C)N)c(C)c34)ccc2[nH]1	61.2%	55.6%	36.3%	35.6%	46.8%	48.8%	21.7%	45.4%	48.3%
COc1ccc(-c2ccc3ncc4c(c3c2)n(-c2ccc(N3CCNCC3)c(C(F)(F)F)c2)c(=O)n4C)cn1	-77.1% (active)	-80.7% (active)	-90.9% (active)	-90.2% (active)	-97.5% (active)	-94.8% (active)	-79.2% (active)	-47.1% (active)	-50.8% (active)
CCN(CCO)CCCOc1ccc2c(Nc3cc(CC(=O)Nc4cccc(F)c4)[nH]n3)ncnc2c1	51.8%	46.9%	50.4%	31.5%	48.9%	35.4%	47.4%	40.3%	36.3%
COC(=O)N[C@@H](C)CNc1nccc(-c2cn(C(C)C)nc2-c2cc(Cl)cc(NS(C)(=O)=O)c2F)n1	63.1%	66.9%	16.9%	52%	28%	34.2%	31.9%	89.8%	67.4%
COc1cc(Nc2ncc(F)c(Nc3ccc4c(n3)NC(=O)C(C)(C)O4)n2)cc(OC)c1OC	52.4%	36.6%	2.95% (active)	27.2%	5.32% (active)	9.51% (active)	-43.9% (active)	61%	52.4%
CC1=CC2c3oc(-c4ccccc4)c(C(=O)c4ccccc4)c3CNC2C=C1 (configuration not stated)	107%	88.5%	72.2%	96%	87.4%	94.8%	100%	76.1%	101%
O=C1NC(=O)[C@@H](c2cn3c4c(cccc24)CCC3)[C@@H]1c1c[nH]c2ccccc12	31.4%	31.1%	45.9%	43%	35.7%	27%	11.8%	20.9%	18.6%
C=CCn1c(=O)c2cnc(Nc3ccc(N4CCN(C)CC4)cc3)nc2n1-c1cccc(C(C)(C)O)n1	22.5%	28.4%	10.5%	13.8%	25.4%	23.3%	-26% (active)	8% (active)	3.84% (active)
CCCNC(=O)c1cn2ncnc(Nc3cc(C(=O)NC4CC4)ccc3C)c2c1C	87.2%	88.4%	45.2%	104%	58.6%	67.6%	56.9%	73.9%	92.6%
O=C(Nc1ccc(Nc2ncnc3sc4c(c23)CCOC4)cc1)Nc1ccc(Cl)c(C(F)(F)F)c1	105%	105%	115%	109%	86.6%	107%	89.5%	86.7%	74.4%
NC1(c2ccc(-c3nc4ccn5c(=O)[nH]nc5c4cc3-c3ccccc3)cc2)CCC1	40.6%	50.9%	28.6%	44.3%	36.2%	32.3%	-62.8% (active)	1.33% (active)	-13.2% (active)
CN1CCN(c2ccc(C(=O)Nc3n[nH]c4ccc(Cc5cc(F)cc(F)c5)cc34)c(NC3CCOCC3)c2)CC1	8.7% (active)	-6.17% (active)	-90.7% (active)	-5.76% (active)	-7.72% (active)	-80.7% (active)	-54.8% (active)	1.8% (active)	-20.4% (active)
Clc1ccc(C(Cn2ccnc2)OCc2ccsc2Cl)c(Cl)c1 (configuration not stated)	48.4%	65.6%	25.8%	71.6%	56.9%	42.4%	49.8%	43.4%	17.3%
Cn1c(Nc2ccc(C(F)(F)F)cc2)nc2cc(Oc3ccnc(-c4ncc(C(F)(F)F)[nH]4)c3)ccc21	57.9%	59.8%	28.8%	95%	42.2%	34.7%	23.7%	36.6%	25.7%
O=C1NC(=O)/C(=C/c2ccc3nccc(-c4ccncc4)c3c2)S1	-16.9% (active)	-5.67% (active)	-37.7% (active)	-68.8% (active)	-21.2% (active)	-40.2% (active)	-77.1% (active)	0.0384% (active)	-8.29% (active)
CCc1cnn2c(NCc3ccc[n+]([O-])c3)cc(N3CCCC[C@H]3CCO)nc12	-11.2% (active)	4.31% (active)	-7.4% (active)	-16% (active)	2.95% (active)	6.71% (active)	-60.4% (active)	-0.938% (active)	-9.3% (active)
